Assay [1] is described as follows: qHTS assay to identify small molecule agonists of the vitamin D receptor (VDR) signaling pathway - cell viability counter screen (AID 743224). Further: nearly all actives have a fitted effect of over 50% in size. An outline of the steps:
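Counter screen for cytotoxicity: VDR-bla cells at 2,000 cells/well, 16 h compound exposure, then CellTiter-Glo luminescence after the beta-lactamase measurement.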

Assay [2] in a line: qHTS assay to identify small molecule antagonists of the vitamin D receptor (VDR) signaling pathway - cell viability counter screen (AID 743225). Further: nearly all actives have a fitted effect of over 50% in size. The method, boiled down: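 Cytotoxicity counter screen read by CellTiter-Glo luminescence (30 min, room temperature) in the same wells as the VDR-bla antagonist readout. HEK 293T VDR-UAS-bla cells had 16 h at 37C with compound and 3 nM (final) 1-alpha,25-dihydroxyvitamin D3, then 2 h with FRET substrate.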

Assay [3] can be described thus: qHTS assay to identify small molecule agonists of the NFkB signaling pathway (AID 1159509; active means well fitted curve in the direction sought with a large enough effect in the signal ratio in the repeat runs, not every such curve was filed as active; the % refers to the signal ratio). An outline of the steps: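 Pathway activation was measured in ME-180 cells stably expressing beta-lactamase under NF-kB response element control. Substrate cleavage was read as the 460/530 nm emission shift after 5 hr compound incubation.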
In general terms: Quantitative high-throughput screening tests each substance at several concentrations.

Assay [4] is described as follows: qHTS assay to identify small molecule agonists of the NFkB signaling pathway - cell viability counter screen (AID 1159515; calls by dose curve; further: nearly all actives have a fitted effect of over 55% in size). An outline of the steps: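 Counter screen run alongside the NFkB-bla agonist assay: ME-180 reporter cells exposed to compounds for 5 hr, then lysed with CellTiter-Glo in the same wells. Luminescence, read after 30 min, reflects viable cells.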

Assay [5] can be described thus: qHTS assay to identify small molecule agonists of the endoplasmic reticulum stress response signaling pathway (AID 1159516; active means well fitted activation curve with a large enough effect in the signal ratio in the repeat runs, not every such curve was filed as active; the % refers to the signal ratio). An outline of the steps:
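For this screen, HeLa cells stably carrying beta-lactamase under the ER stress response element received test compounds, positive controls or DMSO for 5 hr at 37 C; B/G FRET substrate was then added and dual-wavelength emission recorded.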

Assay [6] in a line: qHTS assay to identify small molecule agonists of the endoplasmic reticulum stress response signaling pathway - cell viability counter screen (AID 1159517; calls by dose curve; further: nearly all actives have a fitted effect of over 50% in size). An outline of the steps:
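Cpd-treated ESRE-bla HeLa (5 hr, 37 C) → LiveBLAzer 2 hr RT → CellTiter-Glo 30 min RT → luminescence.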

Assay [7] in a line: qHTS assay to identify small molecule antagonists of the retinoid-related orphan receptor gamma (ROR-gamma) signaling pathway - cell viability counter screen (AID 1159520). Further: nearly all actives have a fitted effect of over 50% in size. An outline of the steps:
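Tet-on ROR gamma CHO cells (1,000/well) were plated 4 hr, given compounds in DMSO for 2 hr at 37 C, then induced with 1 uM final doxycycline for 16 hr. Viability was read as ATP by CellTiter-Glo luminescence after 30 min.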

Assay [8] has as its target Nuclear receptor ROR-gamma (Homo sapiens) (UniProt P51449). As to the kind of experiment: qHTS assay to identify small molecule antagonists of the retinoid-related orphan receptor gamma (ROR-gamma) signaling pathway (AID 1159521). The method, boiled down:
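Antagonist read-out: drop in luminescence (ONE-Glo) from an RORE-LUC reporter in CHO cells with doxycycline-inducible ROR-gamma; 2 hr compound pretreatment, 1 uM doxycycline, 16 hr incubation at 37 C.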

Assay [9] can be described thus: qHTS assay to identify small molecule agonists of the AP-1 signaling pathway - cell viability counter screen (AID 1159525; calls by dose curve; further: nearly all actives have a fitted effect of over 55% in size). An outline of the steps:
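Each titration point was normalised to DMSO and tetra n-octyl ammonium bromide controls. The read was Cell Titer Glo luminescence after 30 min at RT, following 5 h compound exposure of ME-180 AP-1-bla cells at 37 °C.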

A short description of assay [10]: qHTS assay to identify small molecule agonists of the AP-1 signaling pathway (AID 1159526; calls by dose curve).
The target in assay [11] is Retinoic acid receptor RXR-alpha (Homo sapiens) (UniProt P19793). The experiment in a line: qHTS assay to identify small molecule agonists of the RXR signaling pathway (AID 1159527; calls by dose curve; further: nearly all actives have a fitted effect of over 35% in size). The method, boiled down: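 Agonist-mode beta-lactamase reporter assay: HEK 293T RXR-alpha-UAS-bla cells treated 16 hr at 37 C with compounds, 9-cis retinoic acid as positive control. LiveBLAzer FRET substrate, 405 nm excitation, 460/530 nm emission.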

Assay [12] is described as follows: qHTS assay to identify small molecule antagonists of the retinoid acid receptor (RAR) signaling pathway - cell viability counter screen (AID 1159551). Further: nearly all actives have a fitted effect of over 35% in size. An outline of the steps: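 Measured by luminescent ATP detection, viability reflects C3RL4 cells treated 6 h at 37 C with test chemicals in the presence of 1 uM (final) retinol.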
Assay [13] in a line: qHTS assay to identify small molecule antagonists of the retinoic acid receptor (RAR) signaling pathway (AID 1159552; further: nearly all actives have a fitted effect of over 50% in size). The method, boiled down:
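Luminescent RARE reporter read-out in C3RL4 cells: 6 hr co-treatment at 37 C of test compounds with retinol at 1 uM final. Cells plated overnight beforehand; luciferase reagent incubated 30 min at room temperature before reading.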

Assay [14] in a line: qHTS assay to identify small molecule agonists of the retinoic acid receptor (RAR) signaling pathway (AID 1159553). Further: potency means the concentration at half of the fitted maximal effect. The note with it: C3RL4 RARE luciferase reporter, agonist, 6 h; activation: at 73.3 µM (top of the series). The method, boiled down:
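6 hr compound exposure (DMSO vehicle) of overnight-plated C3RL4 RARE-luc cells at 37 C; luminescence quantified after 30 min RT with luciferase reagent.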

Assay [15] in a line: qHTS assay to identify small molecule antagonists of the estrogen related receptor (ERR) signaling pathway from Tox21 library - cell viability counter screen (AID 1224834). Further: nearly all actives have a fitted effect of over 30% in size. An outline of the steps:
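Seeded ERR cells were rested 6 h at 37 C/5% CO2 before compounds, positive and negative controls or DMSO were added. Incubation continued for 17.5 h, and viability was then quantified by CellTiter-Fluor fluorescence.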

A short description of assay [16]: qHTS assay to identify small molecule agonists of the constitutive androstane receptor (CAR) signaling pathway - cell viability counter screen (AID 1224836). Further: nearly all actives have a fitted effect of over 45% in size. The method, boiled down: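 Cell viability multiplexed with the CAR agonist screen: CellTiter-Fluor fluorescence after 23 hr at 37 C. HepG2-CYP2B6-hCAR cells got compounds at 15 concentrations with PK11195 at 0.75 uM final.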

Assay [17] in a line: qHTS assay to identify small molecule antagonists of the constitutive androstane receptor (CAR) signaling pathway - cell viability counter screen (AID 1224837). Further: nearly all actives have a fitted effect of over 45% in size. The method, boiled down:
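To flag cytotoxic false antagonists, HepG2 hCAR/CYP2B6-2.2kb cells were treated 23 hr with 15-concentration compound series and 50 nM CITCO at 37 C/5% CO2; CellTiter-Fluor fluorescence was the measured end point.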

Assay [18] has as its target Nuclear receptor subfamily 1 group I member 3 (Homo sapiens) (UniProt Q14994). As to the kind of experiment: qHTS assay to identify small molecule antagonists of the constitutive androstane receptor (CAR) signaling pathway (AID 1224838).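 Further: HepG2 cells stably expressing hCAR with CYP2B6 luciferase reporter stimulated by CITCO; nearly all actives have a fitted effect of over 40% in size.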 An outline of the steps:
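Human hepatoma HepG2 cells expressing hCAR and a CYP2B6 promoter (2.2 kb) luciferase construct; compound titration (15 points) with 50 nM CITCO final, 24 h at 37 C/5% CO2; luminescence via ONE-Glo after 30 min at room temperature.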

Assay [19] in a line: qHTS assay to identify small molecule agonists of the RXR signaling pathway - cell viability counter screen (AID 1159529). Further: nearly all actives have a fitted effect of over 50% in size. The method, boiled down:
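CellTiter-Glo luminescence gave viability in the wells also read for beta-lactamase. Cells (RXR-alpha-UAS-bla HEK 293T, 2% charcoal-stripped FBS medium) had 5 hr plating, then 16 hr compound exposure at 37 C; tetraoctyl ammonium bromide served as positive control.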

Assay [20] addresses Luciferin 4-monooxygenase (Photinus pyralis) (UniProt P08659). The experiment in a line: qHTS assay to identify small molecule inhibitors of firefly luciferase (AID 1224835). Further: nearly all actives have a fitted effect of over 25% in size. The method, boiled down: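 Quantitative HTS format; KM concentrations of both substrates. Purified P. pyralis FLuc activity quantified from luminescence images.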

Records with an inconclusive call do not appear. Unmarked numbers belong to inactive results. Calls of active or inactive are those of the source. Unless noted, the call rests on the fitted dose curve; in most records, active means well fitted curve in the direction sought with a large enough effect in the repeat runs; inconclusive means weak or mixed curves; inactive means no such curve, though single readings can be large; an effect the other way counts as inactive or inconclusive.

Chain of Retinoic acid receptor RXR-alpha (Homo sapiens) (P19793 whole entry, looked up): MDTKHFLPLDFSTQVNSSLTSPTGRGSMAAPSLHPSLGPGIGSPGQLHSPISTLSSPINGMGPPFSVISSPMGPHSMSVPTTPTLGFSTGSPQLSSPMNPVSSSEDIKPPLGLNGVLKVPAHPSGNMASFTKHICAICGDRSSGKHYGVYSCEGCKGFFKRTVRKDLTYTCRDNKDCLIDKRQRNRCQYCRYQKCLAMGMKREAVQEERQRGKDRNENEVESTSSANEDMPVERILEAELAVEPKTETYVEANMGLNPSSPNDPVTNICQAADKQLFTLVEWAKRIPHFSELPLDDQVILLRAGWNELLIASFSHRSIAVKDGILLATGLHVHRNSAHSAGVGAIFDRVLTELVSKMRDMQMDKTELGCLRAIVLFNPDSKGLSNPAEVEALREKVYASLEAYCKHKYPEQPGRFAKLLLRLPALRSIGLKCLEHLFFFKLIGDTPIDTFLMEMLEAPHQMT
Chain of Nuclear receptor subfamily 1 group I member 3 (Homo sapiens) (Q14994 whole entry, looked up): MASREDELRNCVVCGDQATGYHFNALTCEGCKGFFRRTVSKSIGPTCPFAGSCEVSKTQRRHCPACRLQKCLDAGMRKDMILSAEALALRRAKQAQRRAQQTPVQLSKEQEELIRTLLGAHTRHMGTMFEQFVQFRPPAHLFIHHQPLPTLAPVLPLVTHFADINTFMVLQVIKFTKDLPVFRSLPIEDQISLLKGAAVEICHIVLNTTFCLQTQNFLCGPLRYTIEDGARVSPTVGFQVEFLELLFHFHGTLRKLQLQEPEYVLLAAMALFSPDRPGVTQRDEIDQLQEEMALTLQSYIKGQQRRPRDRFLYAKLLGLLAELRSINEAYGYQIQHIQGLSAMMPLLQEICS
Chain of Luciferin 4-monooxygenase (Photinus pyralis) (P08659 whole entry, looked up): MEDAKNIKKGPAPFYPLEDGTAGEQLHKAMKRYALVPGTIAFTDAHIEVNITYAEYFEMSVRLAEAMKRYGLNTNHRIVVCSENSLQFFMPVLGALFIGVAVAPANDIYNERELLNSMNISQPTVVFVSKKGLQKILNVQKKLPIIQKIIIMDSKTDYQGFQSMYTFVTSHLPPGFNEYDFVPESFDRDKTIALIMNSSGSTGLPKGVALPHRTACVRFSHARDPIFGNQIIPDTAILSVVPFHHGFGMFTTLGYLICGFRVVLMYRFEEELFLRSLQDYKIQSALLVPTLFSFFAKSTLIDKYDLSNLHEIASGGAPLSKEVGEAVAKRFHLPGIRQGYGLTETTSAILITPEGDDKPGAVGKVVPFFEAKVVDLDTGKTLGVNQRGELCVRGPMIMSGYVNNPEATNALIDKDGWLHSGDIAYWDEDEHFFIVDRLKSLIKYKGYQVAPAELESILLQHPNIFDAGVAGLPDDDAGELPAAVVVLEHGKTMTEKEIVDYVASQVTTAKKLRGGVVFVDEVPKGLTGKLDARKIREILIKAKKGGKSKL

With `Cc1ccccc1C`, the compound was classed as inactive in assay [1], in [2], in assay [3], in assay [4], in [5] and in assay [6]. The call in assay [7], in assay [8], in assay [9], in assay [10], in assay [12] and in assay [16] was inactive. Further, the Potency result in assay [11], in assay [13], in assay [14], in [15] and in assay [17] was “inactive” in each case.
Consider `CC(C)(C)c1ccc(C=O)cc1`, for which the call in assay [1], in assay [2], in assay [3], in assay [4], in [5] and in assay [6] was inactive. Also, the compound was called inactive in [7], in assay [8], in assay [9], in [10], in assay [12] and in [16]. Also, the Potency result in assay [11], in assay [13], in assay [14], in assay [15], in assay [17] and in [18] was “inactive” throughout.
Turning to `O=CN1CCOCC1`, the result in [1], in assay [2], in assay [3], in [4], in assay [5] and in assay [6] was inactive. Moreover, the compound was called inactive in assay [7], in assay [8], in assay [10], in assay [19], in assay [12] and in assay [16]. For the same compound, the Potency result in assay [11], in assay [13], in assay [14], in [15], in assay [20] and in assay [17] was “inactive” throughout.
As to `CC(=O)c1ccc(OCC(=O)N2CCCCC2)cc1`, the compound was classed as inactive in [1], in assay [2], in assay [3], in assay [4], in assay [5] and in assay [6]. Also, the outcome in assay [7], in assay [8], in assay [9], in assay [10], in [12] and in assay [16] was inactive. Also, the Potency entry in assay [11], in assay [13], in [15], in assay [17] and in assay [18] was “inactive” each time. The Potency in assay [14] is 13.3 µM (active).
Take `CC(=O)Nc1ncc([N+](=O)[O-])s1`: the result in [1], in assay [2], in assay [3], in assay [4], in assay [5] and in [6] was inactive. Also, the compound was called inactive in assay [7], in assay [8], in [9], in [10], in assay [12] and in assay [16]. In addition, the Potency entry in assay [11], in [13], in assay [14], in assay [20] and in assay [17] was “inactive” each time.
Take `CNC(=O)NC`: the compound was classed as inactive in [1], in assay [3], in assay [4], in assay [5], in assay [6] and in [7]. For the same compound, the call in [8], in assay [10], in assay [19], in assay [12] and in assay [16] was inactive. Moreover, the Potency entry in [11], in [13], in [14], in [15] and in assay [17] was “inactive” throughout.
On to `C/C=C(\C)C(=O)OCC/C=C\CC`, for which the call in assay [1], in assay [2], in assay [3], in [4], in assay [5] and in assay [6] was inactive. In addition, the result in [7], in assay [8], in assay [9], in assay [10], in assay [12] and in [16] was inactive. For the same compound, the Potency result in assay [11], in assay [13] and in [14] was “inactive” each time.
Consider `CCCCCCCCCCCCC`, for which the call in assay [1], in assay [2], in [3], in assay [4], in assay [5] and in [6] was inactive. Further, the outcome in assay [7], in [8], in [10], in assay [19], in assay [12] and in [16] was inactive. The Potency result in assay [11], in assay [13], in assay [14], in assay [15] and in assay [17] was “inactive” throughout.

The values above are taken from PubChem BioAssay (Tox21).
